14 compounds from PubChem BioAssay (EPA / NIEHS) can be followed below.

SMILES strings stand for the structures. Calls of active or inactive are those of the source. Rule for the calls: active = hit-call score of the fitted dose curve at least 0.9, where 1 is the maximum; inactive = score below 0.9.

A short description of this assay: Tanguay_ZF_120hpf_DP24: Oregon State University Tanguay Lab 24 Hour Post-fertilization zebrafish Assay for Delayed Development (AID 2284390). Here is the method:
Tanguay_ZF_120hpf is a whole embryo, multiplexed endpoint assay using zebrafish larvae exposed for 120 hours post fertilization on a 96-well plate.Tanguay_ZF_120hpf_DP24 is […] measured or calculated from the Tanguay_ZF_120hpf assay. It is designed to make measurements of zebrafish development as detected with brightfield microscopy of developing zebrafish embryos.Data from the assay component Tanguay_ZF_120hpf_DP24 was analyzed into 1 assay endpoints. This assay endpoint, Tanguay_ZF_120hpf_DP24, was analyzed in the positive analysis fitting direction relative to DMSO as the negative control and baseline of activity. Using a type of morphology reporter, gain-of-signal activity can be used to understand changes in developmentals as they relate to the whole embryo. To generalize the intended target to other relatable targets, this assay endpoint is annotated to the zebrafish development intended target family, where the subfamily is embryonic morphogenesis.
Zebrafish husbandry: Tropical 5D wild-type adult zebrafish were housed in at an approximate density of 1000 per 100 gallon tank at the Sinnhuber Aquatic Research Laboratory, Oregon State University, Corvallis, OR. Each tank was kept at standard laboratory conditions of 28C on a 14-h light/10-h dark photoperiod in fish water consisting of reverse osmosis water supplemented with a commercially available salt (Instant Ocean). Spawning funnels were placed into the tanks the night prior, and embryos were collected and staged. To increase bioavailability, the chorion was enzymatically removed using pronase (63.6mg/ml, >/= 3.5U/mg, Sigma-Aldrich: P5147) at 4 hours post fertilization (hpf) using a custom automated dechorionator.Chemical exposures: Six hpf dechorionated embryos were placed 1 embryo per well in a 96-well plate prefilled with 90 ul of EM using automated embryo placement systems (AEPS). Ten microliters of each row of dilution plate 2 was added to 2 exposure plates. The final DMSO concentration used was 0.64% (vol/vol). Thirty-two embryos were also exposed to 5uM trimethyltin chloride (positive control). Plates were sealed to prevent evaporation and foil covered to reduce light exposure and kept in a 28C incubator. Embryos were statically exposed until 120 hpf. At 24 hpf, embryos were assessed for photomotor response using a custom photomotor response analysis tool (PRAT) and for developmental toxicity endpoints (MO24: mortality at 24 hpf, DP: developmental progression, SM: spontaneous movement, and NC: notochord distortion). At 120 hpf, locomotor activity was measured using Viewpoint Zebralab and assessed for 13 endpoints. Zebrafish acquisition and analysis program (ZAAP), a custom program designed to inventory, acquire, and manage zebrafish data, was used to collect developmental endpoints as either present or absent (i.e., binary responses were recorded). If mortality occurred for an embryo (at either 24 or 120 hpf), the non-mortality endpoints were not measured.
For `OCC(F)(F)OC(F)(F)C(F)(F)OC(F)(F)C(F)(F)OC(F)(F)CO`, the half-maximal activity concentration (AC50) was 33.3 µM (active).

Consider `O=S(=O)(F)C(F)(F)C(F)(F)C(F)(F)C(F)(F)C(F)(F)C(F)(F)C(F)(F)C(F)(F)F`, for which the compound was classed as inactive. Same read-out and setting: as for `O=C(O)C=CC(F)(C(F)(F)F)C(F)(F)F`, the entry is “inactive”; as for `CC(O)C(F)(F)C(F)(F)F` (centres undefined), “inactive”; as for `OCC(F)(F)OC(F)(F)C(F)(F)OC(F)(F)CO`, “inactive”. Regarding `O=C(O)C(F)(OC(F)(F)C(F)(F)C(F)(F)F)C(F)(F)F` (centres undefined), the compound was called inactive. As to `O=C(O)C(F)(F)OC(F)(F)C(F)(F)OC(F)(F)F`, the compound was called inactive. On to `OCC(F)(F)OC(F)(F)C(F)(F)OC(F)(F)C(F)(F)OC(F)(F)F`, for which the result was inactive. For the compound `C=CC(=O)OCC(F)(F)C(F)F`, the AC50 was 45.3 µM (active). For `O=C(O)C(F)(F)C(F)(F)C(=O)O`, the result was inactive. As for `COC(=O)C(F)(F)C(F)(F)OC(F)(C(F)(F)F)C(F)(F)OC(F)=C(F)F` (centres undefined), the call was inactive. The same measure, in the same setting: as for `NC(=O)C(F)(F)C(F)(F)F`, the entry is “inactive”; as for `O=C(O)C(F)(F)OC(F)(F)C(F)(F)OC(F)(F)C(=O)O`, “inactive”. As to `FC(F)(F)C(F)(C(F)(F)F)C(F)(F)C(F)(F)CC1CO1` (centres undefined), the compound was classed as inactive.
